Here are results for 40 sequences from the supplement of paper PMC6555819.

The test system of this experiment is VDR:RXRa (NR concentration 270 nM, RXRa partner concentration 90 nM). Description: PBM binding z-score (relative to random genomic background probes); higher = stronger binding; sequences stand for … in GC…GCGATTGACAGCGTAGAATGAAGG
The method, then: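 Protein-binding microarray (Agilent 4x180K custom design, double-stranded 60-nt probes: 5' GC cap, 34-nt variable region, 24-nt constant primer region; full probe sequence given). Purified or IVT nuclear receptor:RXRα heterodimers (3:1 NR:RXRα, mostly 270:90 nM) or homodimers were incubated for 1 h in PBS with 2% milk and no ligand, then detected with Alexa488 antibodies. Fluorescence from o1-orientation probes (~5 replicates averaged) was converted to z-scores against 500 random hg19 background probes. Variable regions are seed direct-repeat (DR0–DR5) sites, all their single-nucleotide variants and half-site ablations.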
As for AATACAGGGTCACTAGGACAGAGTAGGTACGAAT, the PBM binding z-score worked out at 3.97.
With ACAGACAGGTGAGTTAAGGTAACTCAGCTGGACG, the PBM binding z-score was -0.161.
For CTTCCAAGGTCAATGCTAGGTCAGTGAAAGCATT, the PBM binding z-score worked out at 4.72.
Sequence TCAGACAGGTGAAGCTAACTCAGGTACGCAGTCG returned a PBM binding z-score of 0.334.
CCGACTGGGGCAAGGTTACCTTAACGCACAGCCA gave a PBM binding z-score of -0.0796.
CCGAGTAGGTTATGAGGCATTCAGGCAACGGTGA showed a PBM binding z-score of -0.286.
Sequence TGAATGAGGTTAAAGAGCAGGGAACGTGGCGTCG yielded a PBM binding z-score of 1.4.
For the sequence AGAACGAGGGCCCGCTGAGTTGATAGCAGAGTAG, the PBM binding z-score was -1.03.
For CTACCAAGGTGAACATGGTCGTTGATTACTATTC, the PBM binding z-score was determined as 1.18.
On to TCGAGTAGGTTACCAATGGGGCATTCACCTTTCT, for which the PBM binding z-score amounted to 0.284.
On to CGTCAAAGTTCAACTAAGGTAGCGTAAAGCACGC, for which the PBM binding z-score turned out to be 4.35.
CAATCTAGGTCACCGGAAGGTCAAAGTCCGCATG: the PBM binding z-score stood at 6.01.
As for TAGCCTAGGTCAAGGGCCAGTATACCACGCGAAC, the PBM binding z-score turned out to be 1.6.
Sequence CCTAGCAGGCCATTCTGGGTCACTCAAGGCTTGA gave a PBM binding z-score of 1.04.
For CATACAGGGTCAGCTAGGGCAGAGTAGGGACGGC, the PBM binding z-score stood at 4.55.
Turning to TCTGCTAGGTCAACAATGGTCAGCTAATCTGCTA, the PBM binding z-score was determined as 1.84.
The sequence CGAACTAGGTCATCAAGGACAGTGAATACATTGA showed a PBM binding z-score of 5.54.
For the sequence ATTTCTAGGTAACAAGTTCAGTGAAAGAGAGGAC, the PBM binding z-score stood at 2.56.
Sequence ATCGAAAGGTCGAAGGTGAGTGTACCCACCCGAA displayed a PBM binding z-score of 3.05.
Next, CAAACTACGTCACCGGAAGGTCAAAGTCCGCATG: 3.23.
On to TCGTATAGGTAAAAGGTGAAAGTCGGTGTGGTAA, for which the PBM binding z-score stood at 1.58.
For the sequence TCGAGTAGGTTCGGGGCATTCAGAATGGCGTCGA, the PBM binding z-score came to 0.124.
For the sequence AATACAGGGTCATCATAGGCCAGAGTACGCACAG, the PBM binding z-score amounted to 5.14.
The sequence CCTTACGGGTCCAGGTTATAGCACGGGTGGTACG gave a PBM binding z-score of -0.152.
For CCTACTTGGCCACGAAAGGTCATTGATTCAGTGA the value was 4.14; for CCTATTAGTTGACCATCAGGGCAACCGAAGCTCG, 0.508.
Next, GCTTACGGGTCAAAGTTTATAGCATGAATAGAAT: 4.3; AGTCAAAGTTCGTCTAGGTAACGTAAGATATGCT: 2.59; CCTAGTTGGTCAAGGTCGCACACGCTATAGGTAC: 1.75.
As for TTACCAAGGTGAGCTGAGGTCGTTGACCCAACTC, the PBM binding z-score amounted to 3.96.
Turning to TATACAGGGTCAAAGGCCAGAGTGCGAATGTCGA, the PBM binding z-score amounted to 4.88.
As to CCAGACAGGTGAGAAGGTAACACAGCCTCGATTA, the PBM binding z-score turned out to be 0.086.
For the sequence CAAACTAGGTCAGGGTCAAAGTCGGTTTGTGCCA, the PBM binding z-score was found to be 4.97.
As to CTACCAAGGTGAACAAGGTCCTTGATTACTATTC, the PBM binding z-score was determined as 3.56.
CCAGACACGTGAAAGGTAACTCAGTCTGGTACGC: the PBM binding z-score was -0.114.
For the sequence CCTAGCAGGCCAGGGTCACTCAAGCATTTCGCTT, the PBM binding z-score was 2.48.
For the sequence ATCGAAAGGTCGACGAGGTGCGTATACACCGTTT, the PBM binding z-score amounted to 4.18.
GAAACGAGGGCAAGTTGATAGCAGAGTTTGATGG came in with a PBM binding z-score of 1.51.
As for CCTATTAGTTGACCATAACGGCAACCGAAGCTCG, the PBM binding z-score was determined as 0.7.
On to TATACAGGGTCAAAGGCCAGAATACGAATGTCGA, for which the PBM binding z-score came out at 4.62.
